Results reported in PubChem BioAssay (NCATS).
Activity calls are given as the source filed them. The rule behind the calls is not given here.

Tested on: HIV-1 nucleocapsid protein NCp7 (binding to TG oligonucleotide)
Test: HIV Nucleocapsid (AID 346);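 note: potency is for inhibitors that block NC binding and lower polarization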
Conditions: HIV-1 NC / fluorescein-TGTGTGTG probe, fluorescence polarization
In short: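 Inhibition of nucleocapsid binding to single-stranded 5'-TGTGTGTG probe (10 nM) was measured by fluorescence polarization after 1 hr at room temperature with 100 nM protein under high-salt, zinc-containing, reducing conditions.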
Potency is the fitted concentration of half-maximal effect.

| Structure (SMILES) | Potency |
| --- | --- |
| N#Cc1cccc(-c2nc(Nc3ccccc3)c3ccccc3n2)c1 | > 20 µM (inactive) |
| COc1ccc(C(=O)N2CCC[C@@]3(CCN(Cc4cc(C(F)(F)F)cc(C(F)(F)F)c4)C3)C2)cc1 | > 20 µM (inactive) |
| O=C(Nc1ccccc1)N1CCC2(CC1)CCN(C(=O)c1ccncc1)CC2 | > 20 µM (inactive) |
| COc1ccccc1CN1CCC2(CC1)CCN(C(C)=O)CC2 | > 20 µM (inactive) |
| COc1ccc(-c2nc3cnc(N(C)C)nc3n(C3CC3)c2=O)cc1 | > 20 µM (inactive) |
| O=C(c1ccncc1)N1CCC2(CC1)CN(C(c1ccccc1)c1ccccc1)C2 | > 20 µM (inactive) |
| COc1ccc(CNc2ncncc2-c2ccccc2CN(C)C)c(OC)c1 | > 20 µM (inactive) |
| COc1ccc(CNc2ncncc2-c2cccnc2)c(OC)c1 | > 20 µM (inactive) |
| c1cncc(CNc2ncncc2-c2ccoc2)c1 | > 20 µM (inactive) |
| N#Cc1ccccc1-c1nc(NCCN2CCOCC2)c2ccccc2n1 | > 20 µM (inactive) |
| COc1ccc(-c2nc3cnc(N(C)C)nc3n(CCc3ccccc3)c2=O)cc1 | > 4 µM (inactive) |
| COc1ccc(NC(=O)N2CCCC3(CCN(S(C)(=O)=O)CC3)C2)cc1 | > 20 µM (inactive) |
| O=C(c1cccc(F)c1)N1CCC2(CCCN(Cc3ccncc3)C2)CC1 | > 20 µM (inactive) |
| COc1cccc(-c2cncnc2Nc2ccccc2)c1 | > 20 µM (inactive) |
| COCCn1c(=O)c(-c2cn(C)c3ccccc23)nc2cnc(OCc3ccccc3)nc21 | > 20 µM (inactive) |
| CCNc1ncc2nc(-c3cc(F)cc(F)c3)c(=O)n(CCc3ccccc3)c2n1 | > 20 µM (inactive) |
| Cc1noc(C)c1C(=O)N1CCC[C@@]2(CCN(c3cccc(-c4ccccc4)c3)C2)C1 | > 20 µM (inactive) |
| COc1ccccc1-c1nccc(NCc2cccnc2)n1 | > 20 µM (inactive) |
| COc1ncc2nc(CCc3ccccc3)c(=O)n(Cc3ccc(F)cc3)c2n1 | > 20 µM (inactive) |
| COc1ncc2nc(C)c(=O)n(-c3ccccc3)c2n1 | > 20 µM (inactive) |

| Structure (SMILES) | Potency |
| --- | --- |
| Cn1cc(-c2nc3cnc(OCc4ccccc4)nc3n(CCC#N)c2=O)c2ccccc21 | > 20 µM (inactive) |
| Cc1cnc(CNc2ncncc2-c2ccc3c(c2)OCO3)cn1 | > 20 µM (inactive) |
| N#CCCn1c(=O)c(-c2cccc(C#N)c2)nc2cnc(Oc3ccccc3)nc21 | > 20 µM (inactive) |
| COc1ncc2nc(-c3ccccc3)c(=O)n(C[C@H]3CCCO3)c2n1 | > 20 µM (inactive) |
| c1ccc(-c2cccc(N3CCC4(CCNCC4)CC3)c2)cc1 | > 20 µM (inactive) |
| CNc1nc(-c2c(C)noc2C)nc2ccccc12 | > 20 µM (inactive) |
| COCC(=O)N1CCC[C@@]2(CCN(Cc3ccc(C#N)cc3)C2)C1 | > 20 µM (inactive) |
| O=C(c1ccco1)N1CCC2(CCCN(c3cccc(-c4ccccc4)c3)C2)CC1 | > 20 µM (inactive) |
| Cc1cccc(CNc2nc(-c3c(C)noc3C)nc3ccccc23)c1 | > 20 µM (inactive) |
| COc1ncc2nc(CCc3ccccc3)c(=O)n(CCc3ccccc3)c2n1 | > 20 µM (inactive) |
| COc1ccccc1CNc1ncncc1-c1cccc(NS(C)(=O)=O)c1 | > 20 µM (inactive) |
| Cc1ccccc1-c1ccc2ncnc(N(C)Cc3ccco3)c2c1 | > 20 µM (inactive) |
| CC(C)NC(=O)N1CCCC2(CCN(C(=O)c3ccncc3)CC2)C1 | > 20 µM (inactive) |
| CN1CCN(c2ncc3nc(-c4cc(F)cc(F)c4)c(=O)n(CCC#N)c3n2)CC1 | > 20 µM (inactive) |
| CCNc1ncc2nc(CCc3ccccc3)c(=O)n(Cc3ccc(F)cc3)c2n1 | > 4 µM (inactive) |
| CN(C)Cc1ccccc1-c1nccc(N(C)Cc2ccco2)n1 | > 20 µM (inactive) |
| Cn1cccc1C(=O)N1CCC[C@@]2(CCN(c3cccc(-c4ccccc4)c3)C2)C1 | > 20 µM (inactive) |
| CS(=O)(=O)N1CCC2(CCN(c3ccccc3)CC2)CC1 | > 20 µM (inactive) |
| COc1cccc(-c2ccc3ncnc(N(C)C)c3c2)c1 | > 20 µM (inactive) |
| COc1ccccc1CNc1ncncc1-c1ccccc1C | > 20 µM (inactive) |
